In PubChem BioAssay AID1220 (Sanford-Burnham Center for Chemical Genomics, 2008) one finds inhibition data, which are given here for 58 compounds.

Molecules are shown by their SMILES. Where “and” joins values, the source holds several entries; their conditions need not be identical. Identical values can stand only once. In all, about 190,000 compounds went through this assay and about 1,300 (0.68%) were called active. Rule as the data show it: active = inhibition above about 50%; inactive = the rest. The sample as a whole holds a higher share of actives than the screen did. More than one record can exist for a structure, and the calls need not agree.

For orientation: inhibition means the relative decrease from the control value, in per cent.

The target in this experiment is Mannose-6-phosphate isomerase (Homo sapiens) (UniProt P34949). The experiment is described as follows: human PMI inhibitors, high substrate, primary screen, biochemical, fluorescence intensity, high mannose 6-phosphate (AID 1220). As to conditions: recombinant PMI enzyme, coupled fluorescence intensity; at 20 µM; stronger effect = higher value.
Chain of Mannose-6-phosphate isomerase (Homo sapiens) (P34949 whole entry, looked up): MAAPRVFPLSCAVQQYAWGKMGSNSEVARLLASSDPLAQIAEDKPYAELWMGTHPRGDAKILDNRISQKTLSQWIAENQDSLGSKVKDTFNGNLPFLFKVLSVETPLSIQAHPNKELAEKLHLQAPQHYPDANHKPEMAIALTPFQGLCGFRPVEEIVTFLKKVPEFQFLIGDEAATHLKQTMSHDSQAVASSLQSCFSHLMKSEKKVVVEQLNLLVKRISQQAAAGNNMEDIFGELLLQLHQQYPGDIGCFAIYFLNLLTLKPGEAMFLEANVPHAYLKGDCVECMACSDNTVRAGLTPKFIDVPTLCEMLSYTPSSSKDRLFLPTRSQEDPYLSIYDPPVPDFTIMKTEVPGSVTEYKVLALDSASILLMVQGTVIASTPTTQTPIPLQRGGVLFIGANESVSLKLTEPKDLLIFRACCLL
Regarding `O=[N+]([O-])c1ccc(N2CCOCC2)c2ccncc12`, the inhibition was 55.8% (active).
For `Nc1c(C(=O)OC2CCCCC2)c2nc3ccccc3nc2n1CC1CCCO1` (stereo not drawn), the inhibition was 24.9% (inactive).
With `O=[N+]([O-])c1ccc(N2CCNCC2)cc1N1CCCCC1`, the inhibition is 9.9% (inactive).
In the case of `Cc1ccc2cc(C=C(C#N)C#N)c(Cl)nc2c1`, the inhibition was 57.1% (active).
For `CC(C)CNC(=O)c1c(N)n(Cc2ccco2)c2nc3ccccc3nc12`, the inhibition was -12.2% (inactive).
`CC(C)[C@H]1C(=O)N2CCC[C@H]2[C@]2(O)O[C@](NC(=O)[C@@H]3C=C4c5cccc6[nH]cc(c56)C[C@H]4N(C)C3)(C(C)C)C(=O)N12`: the inhibition was 0.6% (inactive).
For the compound `CCC(C)NC(=O)CN1C(=O)CN=C(c2ccccc2)c2ccccc21` (stereo not drawn), the inhibition is -11.3% (inactive).
`CC(=O)NC1CC2CCCC(C1)N2` (stereo not drawn): the inhibition was -5.2% (inactive).
Take `CN1CN=C(N[N+](=O)[O-])N(Cc2ccco2)C1`: the inhibition is -10.4% (inactive).
As for `COc1cc(NC(=O)CN2C3CCC2CC(O)(c2cccnc2)C3)cc(OC)c1` (stereo not drawn), the figure is 5.3% (inactive); as for `CN(C)c1ccc(N=Cc2c(O)n(CCC3=CCCCC3)c(=O)[nH]c2=O)cc1`, 28.9% (inactive).
Regarding `O=C1NC(=O)N(Cc2ccccc2)C(=O)/C1=C/N1CCCc2ccccc21`, the inhibition is 6% (inactive).
Take `O=[N+]([O-])c1ccc(N2CCCC2)c2ccncc12`: the inhibition was 47.4% (inactive).
`COc1ccc(N=C(C)c2c(O)n(C)c(=O)n(C)c2=O)c(OC)c1`: the inhibition is -2.6% (inactive).
For the compound `CCOc1ccccc1-n1c(O)c(C=Nc2ccc(N(CC)CC)cc2)c(=O)[nH]c1=O`, the inhibition was 59.3% (active).
Take `CN(CCOc1ccc(C=C2C(=O)NC(=O)NC2=O)cc1)c1ccccn1`: the inhibition is -5.1% (inactive).
As for `CCC(C)OC(=O)c1c(N)n(Cc2cccs2)c2nc3ccccc3nc12` (stereo not drawn), the inhibition is 8.2% (inactive).
As to `Cc1ccc(O)c(CN2CCN(c3ccccc3)CC2)c1`, the inhibition is 4.3% (inactive).
On to `CCOc1ccccc1-n1c(O)c(C=NCCCN(CC)CC)c(=O)[nH]c1=O`, for which the inhibition was -2.3% (inactive).
With `COCCCn1c(N)c(C(=O)NCCC(C)C)c2nc3ccccc3nc21`, the inhibition is 63.7% (active).
As for `O=C1CCCN1c1ccc(S(=O)(=O)O)cc1` (tested in a mixture with another compound), the figure is -11.1% (inactive); as for `COc1cc(/C=C2/C(=O)NC(=O)N(c3ccccc3)C2=O)ccc1O`, 1.2% (inactive); as for `CC(C)CCN1CCN(Cc2c(F)cccc2Cl)CC1CCO` (stereo not drawn), -1.1% (inactive).
With `COc1ccc(OC)c(N2C(=O)NC(=O)/C(=C/c3ccc([N+](=O)[O-])s3)C2=O)c1`, the inhibition was 56.6% (active).
As for `CNC(=O)Oc1ccc(-c2cn3cc(C)ccc3n2)cc1`, the figure is 4.6% (inactive); as for `CCCCCCC(=O)c1c(O)n(-c2ccccc2OC)c(=O)[nH]c1=O`, -8.9% (inactive); as for `CCN1CCN(c2ccc(N)cc2)CC1`, 35.6% (inactive).
As for `CN1CCN(c2ccc(S(C)(=O)=O)cc2[N+](=O)[O-])CC1`, the figure is -13.1% (inactive); as for `COCCNC(=O)c1c(N)n(CCC(C)C)c2nc3ccccc3nc12`, 34.1% (inactive).
As for `CCCCn1c(N)c(C(=O)OCC2CCCO2)c2nc3ccccc3nc21` (stereo not drawn), the inhibition is 12% (inactive).
In the case of `Oc1ccc2ccccc2c1CN1CC=C(c2ccccc2)CC1`, the inhibition was 38.8% (inactive).
For the compound `COc1cccc(CN2CCCCC2c2cccnc2)c1` (stereo not drawn), the inhibition is -2.6% (inactive).
As to `O=C(CSc1ccccc1)N1CCC2(CC1)OCCO2`, the inhibition is 14.1% (inactive).
On to `CC(C(=O)c1c[nH]c2ccccc12)N1CCc2ccccc2C1` (stereo not drawn), for which the inhibition was 6.1% (inactive).
Turning to `CCC(=Nc1ccc(OC)cc1OC)c1c(O)n(C)c(=O)n(C)c1=O`, the inhibition was 53.9% (active).
Take `O=C(COC(=O)Cc1ccccc1)Nc1ccc(Cl)cn1`: the inhibition was -6.1% (inactive).
Consider `O=C(Cn1cnc2sc3c(c2c1=O)CCCC3)NCCC(=O)N1CCC2(CC1)OCCO2`, for which the inhibition is 1.1% (inactive).
In the case of `O=C(CN1CCOCC1)NCC(=O)Nc1ccc(Br)cc1C(=O)c1ccccc1`, the inhibition was -0.3% (inactive).
On to `CC(NCc1ccccc1Cl)C(O)c1ccccc1` (stereo not drawn), for which the inhibition is -3.1% (inactive).
As for `O[C@H]1C2CCC1C(N1CCCCC1)CC2` (stereo partly drawn), the figure is 5.7% (inactive); as for `CCOc1ccc(-n2c(O)c(C=Nc3ccc(N(CC)CC)cc3)c(=O)[nH]c2=O)cc1`, 18.2% (inactive).
Regarding `CC(C)CNC(=O)c1c(N)n(Cc2ccc3c(c2)OCO3)c2nc3ccccc3nc12`, the inhibition was 35.4% (inactive).
With `CCCOC(=O)c1c(N)n(Cc2cccs2)c2nc3ccccc3nc12`, the inhibition was -0.8% (inactive).
Turning to `COc1ccc(CCn2c(O)c(C=NCc3ccc4c(c3)OCO4)c(=O)[nH]c2=O)cc1OC`, the inhibition is 8.6% (inactive).
Take `CC1CN(c2ccc([N+](=O)[O-])c3cccnc23)CC(C)N1` (stereo not drawn): the inhibition was 63.1% (active).
`C=CCn1c(O)c(C(CC)=Nc2cc(OC)ccc2OC)c(=O)[nH]c1=O`: the inhibition is 55.7% (active).
For `C(#CCN1CCOCC1)COC/C=C/c1ccccc1`, the inhibition is -8.9% (inactive).
As to `O=C(CCl)NCC1CCCO1` (stereo not drawn), the inhibition was 0.5% (inactive).
With `COc1ccc2c(CN3CC=C(c4ccccc4)CC3)cc(=O)oc2c1`, the inhibition is 14.2% (inactive).
On to `CCCCn1c(O)c(C(CC)=NCCN2CCOCC2)c(=O)[nH]c1=O`, for which the inhibition was -61.4% (inactive).
As for `CCOC(=O)C1=C(C)OC(N)=C(C#N)C12C(=O)Nc1ccc(C)cc12` (stereo not drawn), the inhibition is -2.3% (inactive).
Regarding `C=CCn1c(O)c(C=Nc2ccc(N(CC)CC)cc2)c(=O)[nH]c1=O`, the inhibition is 4% (inactive).
Turning to `CCCNC(=O)c1c(N)n(CC2CCCO2)c2nc3ccccc3nc12` (stereo not drawn), the inhibition is 56.1% (active).
`COc1cc(CN2CCCC(C(=O)c3sccc3C)C2)cc(OC)c1O` (stereo not drawn): the inhibition was 65.3% (active).
With `O=c1[nH]c(=O)n(Cc2ccc(F)cc2)c(O)c1C=NCC1CCCO1` (stereo not drawn), the inhibition was -20.4% (inactive).
In the case of `CCC(=O)N1CC(=O)Nc2ccc(Br)cc2C1c1ccccc1` (stereo not drawn), the inhibition was 2.3% (inactive).
Consider `CCN(CC)c1ccc(N=Cc2c(O)n(Cc3ccccc3)c(=O)[nH]c2=O)cc1`, for which the inhibition is 13.5% (inactive) and 50.6% (active).
For the compound `CCC(C)NC(=O)c1c(N)n(Cc2ccc3c(c2)OCO3)c2nc3ccccc3nc12` (stereo not drawn), the inhibition is 61.1% (active).
